Rows were chosen to be rich in hits. Some 1.6% of all compounds tested hit in one or more screens of this group.
INS promoter inh: inhibitors of insulin promoter-driven GFP, primary screen, imaging, TRM-6 cells (human fetal islet line), eGFP reporter, cell count. hit rate 0.9% among 130,000. AID 1273, 2008. reporter expression induced with tamoxifen. inhibition, % at 2 µM;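 active means inhibition above the mean plus 3 SD, with well images judged a real hit on visual review, cut at about 60% in these data, passing the limit was not always enough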
Phagocytosis inh: inhibitors of macrophage phagocytosis, primary screen, imaging, J774A.1 cells, IgG beads; inhibition, % at 5 µM; AID 1029, 2008; hit rate 0.07% among 110,000; J774A.1 macrophage IgG-bead phagocytosis;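 active means inhibition above the mean of the plate negative controls plus 5 SD, cut at about 13% in these data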;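 further: phagocytic index as fraction of beads internalized from green versus red external bead signal; plate controls were DMSO negative control for no effect and cytochalasin-D positive control for full effect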
HUVEC tox TNFa: cytotoxicity in TNFa-stimulated HUVEC, primary screen, cytotoxicity control for VCAM1 expression modulator project, imaging, Hoechst nuclei count | HUVEC TNFalpha-stimulated, Hoechst cell count | cell count reduction, % at 2 µM | hit rate 0.17% among 93,000 | AID 848, 2007;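 active means cell count reduction exceeding the screen mean by over 5 SD, scaled to untreated wells per plate, cut at about 78% in these data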;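 further: cells counted after 24 h of TNF alpha exposure following the 1 h pretreatment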
VCAM1 TNFa inh: inhibitors of TNFa-induced VCAM1 expression, primary screen, imaging, HUVEC, TNFa stimulus, immunofluorescence; hit rate 0.48% among 95,000; HUVEC TNFa-induced VCAM-1 immunofluorescence, high-content imaging; inhibition, % at 2 µM;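 active means inhibition above the batch mean plus 3 SD, with images confirmed as a hit by eye, cut at about 37% in these data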;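 further: 0% = TNF-stimulated DMSO wells and 100% = unstimulated control wells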
E-sel TNF inh: E-selectin induction blockers in HUVEC – imaging, immunofluorescence, high content, primary screen | inhibition, % at 2 µM | hit rate 0.71% among 120,000 | HUVEC TNFa-induced E-selectin immunofluorescence;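 active means inhibition above the batch mean plus 3 SD, and confirmed as a hit on visual image review, cut at about 43% in these data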;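 further: 0% = TNF-stimulated DMSO wells and 100% = unstimulated control wells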
cytoskel mod: modifiers of F-actin cytoskeleton organization, primary screen, imaging, HUVEC, phalloidin staining, high-content imaging; inhibition, % at 2 µM; hit rate 0.18% among 91,000; HUVEC TNFa F-actin phalloidin imaging; AID 836, 2007;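 active means inhibition above the batch mean plus 3 SD and confirmed as a hit by visual image inspection, cut at about 30% in these data, passing the limit was not always enough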
The depositor's hits bear a star; ? = inconclusive; . = not tested or not shown; [ ] = remark or other dose.

SMILES	INS promoter inh	Phagocytosis inh	HUVEC tox TNFa	VCAM1 TNFa inh	E-sel TNF inh	cytoskel mod
O=C(CSc1nc2ccccc2[nH]1)Nc1c(F)cccc1F	88.6*	-4.3	-11.3	-3.1	-62.7	2.8
Cc1cccc2sc(NNC(=O)c3ccc(S(=O)(=O)N4CCCC(C)C4)cc3)nc12 (centres undefined)	65.0*	.	.	.	-19.4	.
COc1ccc(CNC(=O)/C=C/C(=O)O)cc1OC	.	1.0	.	.	.	.
CN(C(=O)COC(=O)C1c2ccccc2Oc2ccccc21)C1CCS(=O)(=O)C1 (centres undefined)	.	-1.3	-21.2	-0.3	.	-4.7
COCCN1CCN(Cc2cn[nH]c2-c2cc3ccccc3o2)CC1	15.0	.	.	.	-16.1	.
CCOC(=O)C1CCCN(Cc2ccccc2F)C1 (centres undefined)	52.2	-0.2	.	.	74.6*	.
CCCCn1c(=O)c(CC(C)=O)nc2ccccc21	15.4	-2.2	.	.	0.9	.
COc1ccccc1CC1(C)NC(=O)N(CC(=O)N2CC(C)OC(C)C2)C1=O (centres undefined)	.	-1.3	-0.8	3.6	87.2*	2.9
Cc1cccc(C(=O)Oc2ccccc2C2C[C@]3(C)CC(=O)NC3N2C(=O)c2cccc(C)c2)c1 (some centres undefined)	-60.0	-0.5	100.0*	?	-15.3	?
O=C(OCC(=O)N1CCCc2ccccc21)c1ccc(Cl)nc1	80.0*	-11.7	.	.	12.2	.
COc1ccc(C(=O)Nn2c(SCC(=O)c3ccc(Cl)cc3)nc3ccccc3c2=O)cc1	82.9*	-0.6	21.5	8.1	-10.0	-32.6
O=C(Cc1ccc(-c2ccccc2)cc1)NCCN1CCOCC1	.	-0.5	.	.	94.9*	.
COc1ccc(C)cc1S(=O)(=O)N1c2ccccc2CC1C (centres undefined)	-60.0	2.0	-21.1	-4.7	-4.7	3.6
COc1ccccc1S(=O)(=O)CC(O)COc1ccc(F)cc1Cl (centres undefined)	-25.7	.	.	.	.	.
CCC(Sc1nc2c(c(=O)n1CC)SC(C)C2)C(=O)OC (centres undefined)	.	1.2	9.7	-17.7	65.4*	-16.5
CC(=O)c1cccc(N(C(=O)Cn2nnc3ccccc32)C(C(=O)NCC2CCCO2)c2ccc(N3CCOCC3)cc2)c1 (centres undefined)	-35.7	.	.	.	-9.5	.
COc1ccc(CNc2nc(SCc3cc(=O)n4cc(Cl)ccc4n3)nc3ccccc23)cc1	.	-1.5	.	.	.	.
N#Cc1c(NC(=O)CCn2cnc3ccccc3c2=O)oc(-c2ccccc2)c1-c1ccccc1	75.0*	.	22.7	-28.0	-20.9	-25.4
O=C1NC2=C(CCc3ccccc32)C(c2ccccc2)N1 (centres undefined)	61.1*	-1.2	.	.	5.1	.
CS(=O)(=O)N1CCN(c2ncccn2)CC1	83.3*	2.3	-22.8	1.8	-41.3	-1.6
COc1ccccc1-c1nnc(SCC(=O)c2ccc(C3CCCCC3)cc2)n1Cc1ccco1	69.2	-1.9	-5.1	-3.4	22.4	-10.2
CN(Cc1ccccc1NS(=O)(=O)c1ccc2ccccc2c1)C1CCCCC1	-73.3	.	.	.	.	.
C=CCn1c(-c2cccs2)nc2nc3ccccc3nc21	41.4	-0.7	-5.4	7.4	-7.4	-12.7
CC1CCCN(S(=O)(=O)c2ccccc2[N+](=O)[O-])C1 (centres undefined)	20.7	-13.5	.	.	.	.
CS(=O)(=O)N(CC(=O)N1CCC(C(N)=O)CC1)c1ccc(Cl)c(C(F)(F)F)c1	.	-1.8	-7.0	19.1	.	-8.6
SMILES	INS promoter inh	Phagocytosis inh	HUVEC tox TNFa	VCAM1 TNFa inh	E-sel TNF inh	cytoskel mod
CC(C)(C)c1nc2ccccc2[nH]1	79.7*	0.6	-6.1	8.9	-47.5	1.1
O=C(Cn1cc(C(=O)C(F)(F)F)c2cc(Br)ccc21)N1CCOCC1	.	.	.	.	61.5*	.
CC(C)=Cc1oc2ccc([N+](=O)[O-])cc2c1N1CC(C)OC(C)C1 (centres undefined)	-35.7	.	.	.	-25.4	.
CC1=C(C(=O)N(C)C)C(c2ccc(C)s2)NC(=S)N1 (centres undefined)	14.3	.	.	.	19.8	.
CCOc1nc(NC(=O)NS(=O)(=O)c2ccccc2F)nc(-c2ccccc2)n1	90.9*	.	.	.	1.3	.
CCOC(=O)c1c(-c2ccc(F)cc2)csc1NC(=O)c1c(-c2ccccc2)noc1C	.	129.4*[artifact]	.	.	2.3	.
Cc1ccc2nc(C)c(C(=O)NN=C3CCN(C)CC3)n2c1	-26.3	.	.	.	.	.
COC(=O)CCCC(=O)NC(C)c1cnn(-c2ccccc2C)c1C (centres undefined)	0.0	.	.	.	.	.
COc1cccc(CSc2nc3ccccc3cc2C=O)c1	-42.4	5.2	30.6	90.3*	-34.0	5.0
Cc1ccc(Nc2nc(CSc3nnnn3-c3ccccc3)cs2)cc1	9.7	-0.9	-9.2	-12.0	-29.2	3.2
COc1ccc(N2CCN(C(CNC(=O)OCc3ccccc3)c3ccco3)CC2)cc1 (centres undefined)	4.8	1.1	.	.	.	.
CC(C)Sc1nc2ccccc2[nH]1	77.8*	.	.	.	-14.9	.
O=C1NCCCc2c1oc1cc(Br)c(O)c(Br)c21	-191.3	-1.4	.	.	97.1*	.
COc1cc(/C=N/NC(=O)c2ccc(-n3cccc3)cc2)ccc1O	71.4*	.	.	.	-0.2	.
O=c1c2c([nH]c3ccc(Br)cc13)CCCC2	.	-0.7	.	.	.	.
COc1cc(C2NC(=S)NC3=C2CCc2ccccc23)cc(OC)c1OC (centres undefined)	13.3	-9.1	.	.	.	.
Cc1c(Cl)cccc1N1C(=O)CC(N(O)c2ccccc2)C1=O (centres undefined)	26.7	-0.6	-13.7	-19.0	99.8*	-1.2
O=C(NCc1ccco1)C1CC(=O)N(c2ccc(F)cc2)C1 (centres undefined)	57.1	-0.3	-24.8	85.0*	-20.8	5.9
Cc1noc(C)c1CSc1nnc(C)c(=O)[nH]1	78.4*	.	20.9	-7.7	-10.2	-3.0
Cc1nnc(SCC(=O)N(C)c2ccccc2)n1Cc1ccccc1	.	.	.	.	88.9*	.
CCOC(=O)c1c(N2CCCCC2)c2ccccc2[nH]c1=O	65.6*	-0.4	-16.2	-6.1	25.7	-0.5
CC(/C=C/c1ccccc1)=N/NC(=O)c1cccc(Br)c1	36.8	.	.	.	.	.
CN(C(=O)COC(=O)CNC(=O)c1ccc(Cl)cc1Cl)c1ccccc1	0.0	.	.	.	10.4	.
O=C(c1ccc(F)cc1)C(CN1CCOCC1)c1ccccc1 (centres undefined)	.	0.7	-22.5	7.1	44.1	-3.1
Cc1ccc(Cl)cc1N1CCN(Cc2nc3ccsc3c(=O)[nH]2)CC1	.	-1.2	1.3	0.1	.	4.5
COc1ccc(C(=O)NC2CC(C)(C)Cc3occc32)cc1 (centres undefined)	.	1.2	.	.	11.0	.
Cc1ccc(NCc2ccc(O)c3ncccc23)cc1	28.6	.	.	.	0.7	.
CCOc1cc(C(=O)NCc2ccc(-c3nc4ccccc4o3)cc2)cc(OCC)c1OCC	-10.0	0.8	.	-26.5	66.4*	1.2

High-throughput results as filed in PubChem.
